Common to all, as to assay: yeast three-hybrid, YBZ-1, SC-Leu-His + 0.5 mM 3-AT, 4 days
What all share (details): tags: N-Gal4 AD-HA kept; label: inside an RPR1-promoter hybrid RNA with tandem MS2 sites; ssRNA

The target in assay [1] is PUM1 PUF domain R8-NWH (Homo sapiens, UniProt Q14671 828-1176, Y1123W;Q1126H). The method, boiled down:
(§1)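 The interaction score is the log change in how often each variant appears, from input to selection. Frequencies came from PCR-amplified, Illumina-sequenced repeat regions of Pumilio-1 PUF domain libraries grown in strain YBZ-1 (LexA–MS2 coat fusion, HIS3 reporter) alongside matching RNA elements. Input plates were SC-Leu and selection plates were SC-Leu-His + 0.5 mM 3-AT, each for four days, and the log2 calculation used a pseudocount of 1 where a variant was absent.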

Assay [2] concerns the target PUM1 PUF domain R4-TAQ (Homo sapiens, UniProt Q14671 828-1176, N971T;H972A). The method, boiled down: as §1
Assay [3] deals with PUM1 PUF domain R8-RCR (Homo sapiens, UniProt Q14671 828-1176, N1122R;Y1123C;Q1126R). The method, boiled down: as §1
Assay [4] has as its target PUM1 PUF domain R3-GPV (Homo sapiens, UniProt Q14671 828-1176, C935G;R936P;Q939V). The essentials:
as §1

The target in assay [5] is PUM1 PUF domain R8-RYR (Homo sapiens, UniProt Q14671 828-1176, N1122R;Q1126R). The method, boiled down:
as §1

In assay [6] the target is T1, PUM1 PUF domain R6-LYA (Homo sapiens, UniProt Q14671 828-1176, N1043L;Q1047A).
T1 sequence: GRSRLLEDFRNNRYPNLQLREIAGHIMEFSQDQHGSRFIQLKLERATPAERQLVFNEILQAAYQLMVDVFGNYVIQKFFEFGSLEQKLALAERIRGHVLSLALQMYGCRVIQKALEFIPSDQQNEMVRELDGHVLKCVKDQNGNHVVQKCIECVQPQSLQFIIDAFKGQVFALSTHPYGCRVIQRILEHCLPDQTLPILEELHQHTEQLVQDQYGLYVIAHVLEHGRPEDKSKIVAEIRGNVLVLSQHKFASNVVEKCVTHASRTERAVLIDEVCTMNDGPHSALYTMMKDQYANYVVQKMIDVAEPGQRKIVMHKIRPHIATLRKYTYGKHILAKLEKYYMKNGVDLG
The essentials:
as §1

Assay [7] concerns the target PUM1 PUF domain R8-DYR (Homo sapiens, UniProt Q14671 828-1176, N1122D;Q1126R). The method, boiled down: as §1
Assay [8] concerns the target PUM1 PUF domain R4-GYP (Homo sapiens, UniProt Q14671 828-1176, N971G;H972Y;Q975P). The method, boiled down:
as §1

The target in assay [9] is PUM1 PUF domain R3-VRH (Homo sapiens, UniProt Q14671 828-1176, C935V;Q939H). The essentials: as §1
Assay [10] addresses PUM1 PUF domain R7-KHQ (Homo sapiens, UniProt Q14671 828-1176, S1079K;N1080H;E1083Q). The essentials:
as §1

The target in assay [11] is PUM1 PUF domain R3-WYA (Homo sapiens, UniProt Q14671 828-1176, C935W;R936Y;Q939A). The essentials: as §1
Assay [12] concerns the target PUM1 PUF domain R1-RMS (Homo sapiens, UniProt Q14671 828-1176, S863R;R864M;Q867S). The method, boiled down:
as §1

Assay [13] concerns the target PUM1 PUF domain R1-LKR (Homo sapiens, UniProt Q14671 828-1176, S863L;R864K;Q867R). The method, boiled down:
as §1

For assay [14], the target named is PUM1 PUF domain R1-GPK (Homo sapiens, UniProt Q14671 828-1176, S863G;R864P;Q867K). The method, boiled down: as §1

For the sequence “GGCUAGAACUAGUGGAUCCCCCGGCGCCCGGCGGCUCGAGCCCGGGUAAGUGUAAAUAGUCUGCAUGCCGCCGGGCGCCAUGCCUGCAGGUCGACUCUAGAAAACAUG”, the binding signal in assay [1] is 2.75 log2 enrichment (interaction score); in [2], 0.74 log2 enrichment (interaction score); in assay [3], 1.34 log2 enrichment (interaction score); in [4], 2.08 log2 enrichment (interaction score); in [5], 6.26 log2 enrichment (interaction score); in assay [6], 2.58 log2 enrichment (interaction score). Also, the binding signal in assay [7] was 0.87 log2 enrichment (interaction score); in assay [8], 5.1 log2 enrichment (interaction score); in [9], 4.55 log2 enrichment (interaction score).

As for “GGCUAGAACUAGUGGAUCCCCCGGCGCCCGGCGGCUCGAGCCCGGGUAAGUCUAAAUAGUCUGCAUGCCGCCGGGCGCCAUGCCUGCAGGUCGACUCUAGAAAACAUG”, the binding signal in [10] is 4.15 log2 enrichment (interaction score).

Take “GGCUAGAACUAGUGGAUCCCCCGGCGCCCGGCGGCUCGAGCCCGGGUAAGUGUAUAUAGUCUGCAUGCCGCCGGGCGCCAUGCCUGCAGGUCGACUCUAGAAAACAUG”: the binding signal in assay [2] was 3.78 log2 enrichment (interaction score); in [8], 7.06 log2 enrichment (interaction score).

Take “GGCUAGAACUAGUGGAUCCCCCGGCGCCCGGCGGCUCGAGCCCGGGUAAGUUUAAAUAGUCUGCAUGCCGCCGGGCGCCAUGCCUGCAGGUCGACUCUAGAAAACAUG”: in assay [10], the binding signal was 2.38 log2 enrichment (interaction score).

In the case of “GGCUAGAACUAGUGGAUCCCCCGGCGCCCGGCGGCUCGAGCCCGGGUAAGUGUAAUUAGUCUGCAUGCCGCCGGGCGCCAUGCCUGCAGGUCGACUCUAGAAAACAUG”, the results for the binding signal in assay [11] and in assay [4] were 3.22 log2 enrichment (interaction score) and 2.28 log2 enrichment (interaction score), respectively.

Turning to “GGCUAGAACUAGUGGAUCCCCCGGCGCCCGGCGGCUCGAGCCCGGGUAAGUGUAAAUCGUCUGCAUGCCGCCGGGCGCCAUGCCUGCAGGUCGACUCUAGAAAACAUG”, the binding signal in assay [12] is 3.18 log2 enrichment (interaction score); in assay [13], 3.44 log2 enrichment (interaction score); in assay [14], 4.33 log2 enrichment (interaction score).

Turning to “GGCUAGAACUAGUGGAUCCCCCGGCGCCCGGCGGCUCGAGCCCGGGUAAGUGUAAAUGGUCUGCAUGCCGCCGGGCGCCAUGCCUGCAGGUCGACUCUAGAAAACAUG”, the binding signal in assay [14] was 0.78 log2 enrichment (interaction score).

The values are drawn from paper PMC8384837, “Expanding the binding specificity for RNA recognition by a PUF domain”.
